Records with an inconclusive call do not appear. Activity calls are given as the source filed them. The calls were made as follows: active = hit-call score of the fitted dose curve at least 0.9, where 1 is the maximum; inconclusive = response in the unintended direction; inactive = score below 0.9.

Read-out in the experiment: xenobiotic metabolism (CYP1A1), CYP1A1 (gene 1543)
The experiment in a line: CLD_CYP1A1_6hr: CellzDirect (CLD) Gene Expression Assay for xenobiotic metabolism (CYP1A1) at 6 hours (AID 2283661).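 As to AC50: potency for transcript induction above DMSO vehicle baseline.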 The protocol: CLD_6hr is a cell-based, multiplexed-readout assay that uses hepatocyte, a human liver primary cell, with measurements taken at 6 hours after chemical dosing in a 96-well plate.CLD_CYP1A1_6hr is one of 16 assay component(s) measured or calculated from the CLD_6hr assay. It is designed to make measurements of mRNA induction, a form of inducible reporter, as detected with chemiluminescence signals by Quantitative Nuclease Protection Assay (qNPA) technology.Data from the assay component CLD_CYP1A1_6hr was analyzed at the endpoint, CLD_CYP1A1_6hr, in the positive analysis fitting direction relative to DMSO as the negative control and baseline of activity. Using a type of inducible reporter, gain-of-signal activity can be used to understand changes in the reporter gene as they relate to the gene CYP1A1. Furthermore, this assay endpoint can be referred to as a primary readout. To generalize the intended target to other relatable targets, this assay endpoint is annotated to the cyp intended target family, where subfamily is xenobiotic metabolism.
Human hepatocyte cultures were treated daily for two consecutive days with fresh dosing solutions containing appropriate concentrations of the 320 ToxCast chemicals (chemical identities were blinded to CellzDirect and other ToxCast collaborators), vehicle control (0.2% DMSO), and positive control inducers as summarized in Table 1. Due to the large number of treatment groups and chemicals examined, the ToxCast chemicals were divided into two groups (spanning two independent cultures of hepatocytes from separate donor preparations (Hu778: ToxCast plates 1 and 2; Hu776: ToxCast plates 3 and 4). Each preparation of human hepatocyte cultures was treated with respective vehicle control, medium only control, set of six positive controls/reference chemicals for the five hepatic receptor pathways, and a subset of eight of the ToxCast chemicals (indoxacarb, pyrithiobac-sodium, norflurazon, cyhalofop-butyl, methomyl, thiram, acetochlor, and propiconazole). These replicate data, coupled with internal replicates designed within the blinded ToxCast chemical library, provided additional data to evaluate interindividual differences between hepatocyte preparations and their potential impact on chemical profiles.Cell morphology and integrity were evaluated using phase-contrast microscopy as an indicator of hepatocyte cell health (Tyson & Green, 1987). Cultures for each treatment group (i.e., media, vehicle [0.2% DMSO], positive control inducers [multiple concentrations], and the ToxCast chemicals [multiple concentrations]) were observed and cell morphology was assessed relative to vehicle control cultures at each harvest time point (0, 6, 24, or 48 h). […] Images were evaluated at the conclusion of the study to assess changes in cell integrity and account for the effects of chemical exposure on uncharacteristic changes in concentration-dependent gene expression profiles. The results from these determinations of apparent cytotoxicity were annotated (yes/no) alongside the corresponding qNPA data for reference.At the conclusion of each treatment period, hepatocyte cultures (96-well) were washed with 1 volume of HBSS, lysed by addition of 25 ul ArrayPlate lysis buffer (HTG, Tucson, AZ), and 70 ul/well of Denaturation Oil, denatured by incubation at 95C for 10 min, and frozen at approximately -70C until analysis by nuclease protection assay (qNPA) (Roberts et al., 2007). For qNPA analysis, cell lysates were thawed at 50C for approximately 30 min, qNPA probes were added, and samples were incubated at 95C for 10 min to begin the detection process by denaturing the target RNA, dissociating the duplexes and secondary structure hybridization. At the conclusion of the hybridization period, S1 nuclease reagent was added to each sample to digest all nonprotected nucleotides at 50C for 60-90 min. […]
For `Clc1ccccc1-c1nnc(-c2ccccc2Cl)nn1`, the outcome was inactive.

As a reminder, the AC50 is the midpoint of the concentration-response curve, whichever way the signal moves. `CNC(=O)CSP(=S)(OC)OC`: the concentration at half-maximal activity (AC50) is 0.275 µM (active).

For the compound `N#Cc1c(Cl)c(Cl)c(Cl)c(C#N)c1Cl`, the AC50 is 36.8 µM (active).

On to `Cc1cc(C)nc(NC(=O)NS(=O)(=O)c2ccccc2C(=O)OC2COC2)n1`, for which the call was inactive.

Turning to `COC(=O)c1ccccc1S(=O)(=O)NC(=O)N(C)c1nc(C)nc(OC)n1`, the AC50 is 20 µM (active).

Take `CC1(C)C(C=C(Cl)Cl)C1C(=O)OC(C#N)c1ccc(F)c(Oc2ccccc2)c1` (stereo not given): the half-maximal activity concentration (AC50) is 20 µM (active).

Take `COP(=S)(OC)Oc1ccc([N+](=O)[O-])cc1`: the half-maximal activity concentration (AC50) is 2.88 µM (active).

Consider `CC(C)N(C(=O)COc1nnc(C(F)(F)F)s1)c1ccc(F)cc1`, for which the compound was called inactive.

For the compound `CC(C)(C)C(O)C(Oc1ccc(Cl)cc1)n1cncn1` (stereo not given), the AC50 was 1.55 µM (active).

Consider `COP(=O)(OC)OC=C(Cl)Cl`, for which the concentration at half-maximal activity (AC50) was 1.9 µM (active).

Consider `COC(=O)c1ccccc1S(=O)(=O)NC(=O)Nc1nc(C)nc(OC)n1`, for which the half-maximal activity concentration (AC50) was 20 µM (active).

Regarding `CCOc1nc(NC)nc(NC(=O)NS(=O)(=O)c2ccccc2C(=O)OC)n1`, the result was inactive.

For `CC(C)OC(=O)Nc1cccc(Cl)c1`, the AC50 is 3.3 µM (active).

Consider `Oc1cc(Cl)ccc1Oc1ccc(Cl)cc1Cl`, for which the compound was classed as inactive.

On to `Cc1[nH]c(=O)n(C(C)(C)C)c(=O)c1Cl`, for which the AC50 is 20 µM (active).

For the compound `O=C(O)C(F)(F)C(F)(F)C(F)(F)C(F)(F)C(F)(F)C(F)(F)C(F)(F)F`, the result was inactive.

Turning to `ClC1C(Cl)C(Cl)C(Cl)C(Cl)C1Cl` (stereo not given), the result was inactive.

In the case of `CCN(CC)C(=O)SCc1ccc(Cl)cc1`, the result was inactive.

With `OCCOc1ccccc1`, the call was inactive.

`CNC(=O)/C=C(\C)OP(=O)(OC)OC`: the call was inactive.

With `CCOC1Oc2ccc(OS(C)(=O)=O)cc2C1(C)C` (stereo not given), the concentration at half-maximal activity (AC50) is 3.97 µM (active).

In the case of `O=C(O)CCCOc1ccc(Cl)cc1Cl`, the outcome was inactive.

As for `O=C(O)COc1ccc(Cl)cc1Cl`, the AC50 is 0.459 µM (active).

As for `O=[N+]([O-])c1c(Cl)c(Cl)c(Cl)c(Cl)c1Cl`, the compound was called inactive.

As to `COc1nn(CSP(=S)(OC)OC)c(=O)s1`, the half-maximal activity concentration (AC50) is 1.25 µM (active).

On to `CCC(C)Nc1c([N+](=O)[O-])cc(C(C)(C)C)cc1[N+](=O)[O-]` (stereo not given), for which the AC50 is 3.41 µM (active).

Turning to `CC1(c2ccc(Oc3ccccc3)cc2)OC(=O)N(Nc2ccccc2)C1=O` (stereo not given), the compound was called inactive.

For the compound `CCC(C)(NC(=O)c1cc(Cl)c(C)c(Cl)c1)C(=O)CCl` (stereo not given), the call was inactive.

For `CCc1ccc(C(=O)NN(C(=O)c2cc(C)cc(C)c2)C(C)(C)C)cc1`, the AC50 was 7.56 µM (active).

For the compound `O=C(Nc1ccccc1)Nc1cnns1`, the half-maximal activity concentration (AC50) was 1.87 µM (active).

On to `COc1cc(OC)nc(NC(=O)NS(=O)(=O)c2cc(NC=O)ccc2C(=O)N(C)C)n1`, for which the compound was classed as inactive.

Regarding `CCCN(CCOc1c(Cl)cc(Cl)cc1Cl)C(=O)n1ccnc1`, the AC50 is 0.0868 µM (active).

As for `O=[N+]([O-])/N=C1\NCCN1Cc1ccc(Cl)nc1`, the result was inactive.

With `Oc1ccc(Cl)cc1Cc1ccccc1`, the call was inactive.

With `N#CN`, the compound was called inactive.

With `O=C(NC(=O)c1c(F)cccc1F)Nc1ccc(OC(F)(F)C(F)OC(F)(F)F)c(Cl)c1` (stereo not given), the call was inactive.

Turning to `COC(=O)c1ccccc1CS(=O)(=O)NC(=O)Nc1nc(OC)cc(OC)n1`, the concentration at half-maximal activity (AC50) is 20 µM (active).

In the case of `O=S(=O)(O)C(F)(F)C(F)(F)C(F)(F)C(F)(F)C(F)(F)C(F)(F)C(F)(F)C(F)(F)F`, the compound was called inactive.

Regarding `CCCN(CCC)c1c([N+](=O)[O-])cc(C(F)(F)F)cc1[N+](=O)[O-]`, the concentration at half-maximal activity (AC50) is 3.69 µM (active).

In the case of `CCOCN(C(=O)CCl)c1c(C)cccc1CC`, the compound was called inactive.

The record behind these values is PubChem BioAssay (EPA / NIEHS).
